# Compound activity deposited in PubChem BioAssay by several laboratories.
# NR1D1 modulator: modulates human Rev-erb alpha binding to DNA; P20393; Rev-erbα–FITC-DNA binding, fluorescence polarization, 90 min; activity, % at 10 µM; 0.79% of 370,000 active;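 active = activity above about 14%, limit read from the data; passing the limit was not always enough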;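 also: 0% = DMSO wells with 35 nM protein and 100% = DMSO wells with 750 nM protein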
# SKN-1 inh: blocks SKN-1 activity in C. elegans. C. elegans VP596 Pgst-4::GFP/RFP ratio, acrylamide-induced, 24 h. inhibition, % at 21.8 µM. 0.49% of 360,000 active;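 active = interference check ratio from 0.5 to 1.5 plus GFP to RFP signal ratio inhibition reaching or exceeding a fixed threshold, cut at about 30% in these data, passing the limit was not always enough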
# PG9 Ab binder: binds the HIV-1 gp120 antibody PG9; 0.43% of 360,000 active; inhibition, % at 6.7 µM; TR-FRET gp120-PG9 antibody binding; in the data active = inhibition above about 8.5%
# EP2 modulator: EP2 receptor (human) modulation; P43116; EP2-expressing cells, cAMP HTRF FRET, PGE2 co-stimulation; induction, % at 25 µM; 0.83% of 260,000 active; AID 940;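 active = compounds whose cAMP rise, as percent of the full-agonist control response, exceeds 60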;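 also: rat C6 glioma line stably carrying human EP2 under a CMV promoter; the protocol text gives 20 µM as final concentration; 100% = response of wells given 1 µM PGE2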
# Target sequence (P43116 whole entry, looked up): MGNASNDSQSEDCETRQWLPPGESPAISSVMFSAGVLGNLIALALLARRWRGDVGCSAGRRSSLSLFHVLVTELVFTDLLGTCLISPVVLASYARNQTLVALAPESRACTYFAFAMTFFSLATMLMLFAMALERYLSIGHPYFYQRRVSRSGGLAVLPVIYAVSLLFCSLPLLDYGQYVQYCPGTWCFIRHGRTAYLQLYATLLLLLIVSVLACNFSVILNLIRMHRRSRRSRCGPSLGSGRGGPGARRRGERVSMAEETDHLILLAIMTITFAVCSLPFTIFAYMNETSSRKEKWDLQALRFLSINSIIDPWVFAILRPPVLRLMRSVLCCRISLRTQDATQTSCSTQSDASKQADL
# RAM inhibit: blocks the yeast RAM network. 1.8% of 190,000 active. inhibition, % at 50 µM. S. cerevisiae dse1pr::URA3 reporter, 5-FOA growth OD615, 2 d; analog-sensitive cbk1-as2 kinase mutant strain. AID 868;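 active = inhibition above a set limit, 3 SD over mean compound inhibition, cut at about 8.4% in these data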;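 also: 0% = DMSO-only wells with no growth and 100% = 10 µM 1-NA-PP1 full growth; inhibition rescues growth on 5-FOA so higher OD means more RAM inhibition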
# EP2 antag: blocks the human prostaglandin E2 receptor EP2; P43116; C6 glioma cells expressing human EP2, cAMP TR-FRET; cells stimulated with saturating PGE2; inhibition, % at 25 µM; 0.52% of 260,000 active;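 active = percent inhibition above 40 after rounding to a whole number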;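 also: rat C6 glioma host cells with rolipram phosphodiesterase inhibitor present; the protocol text gives 20 µM as final concentration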
# EP2 cAMP induct: human EP2 receptor cAMP induction, negative in counter-screens | shares compounds with EP2 modulator | C6 glioma EP2 cells, cAMP HTRF induction; plus low (about EC15) PGE2 agonist | calls only at 20 µM (by protocol) | 47% of 1,300 active | AID 1080;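 active = cAMP induction above 50% in the main assay while under 30% in all four parallel counter assays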;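 also: rat C6 glioma cells stably expressing human EP2 receptor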
# * marks the source's active call; other numbers are inactive results; i = inactive; nt = no result shown; + = active, no number; ! = not confirmed by another sample. Compounds with a hit are over-represented: about 2.9% of the library has one in this group of screens.
SMILES,NR1D1 modulator,SKN-1 inh,PG9 Ab binder,EP2 modulator,RAM inhibit,EP2 antag,EP2 cAMP induct
Cc1cc(-c2cncnc2C2CCN(C(=O)Cn3nnc4ccccc43)CC2)on1,nt,nt,nt,11,nt,nt,nt
Cc1sc(NC(=O)c2cccs2)c(C(=O)OC(C)C)c1C,nt,24,1,78*,6,8,+
CCOC(=O)C1=C(C)N(C)C(C)=C(C(=O)OCC)C1c1ccsc1,0,6,-2,72*,2,9,+
COc1ccc(-c2cc(C(F)(F)F)nc(N3CCOCC3)n2)cc1OC,3,4,-2,70*,2,6,+
C=CCSc1nc(Oc2ccccc2)c2sccc2n1,0,7,-1,69*,0,8,i
COC(=O)c1c(NC(C)=O)sc(C(=O)Nc2cc(C)ccc2C)c1C,nt,nt,nt,0,nt,22,nt
CCn1cc(C(=O)N2CCn3c(nc(-c4ccc(N(C)C)cc4)c3NC(C)(C)C)C2)cn1,nt,nt,nt,-33,nt,5,nt
CC(=O)O[C@H]1C[C@@H](OC(C)=O)C(C)(C)C2C[C@@H](OC(C)=O)[C@]3(C)C([C@H](OC(C)=O)C[C@@]4(C)[C@H](c5ccoc5)OC(=O)[C@H]5O[C@]543)[C@]21C (stereo partly drawn),nt,nt,nt,70*,nt,9,+
COc1c(Cl)cc(Cl)cc1C(=O)n1nc(C)cc1C,-1,0,1,74*,2,8,i
Cc1nc2c(c(C)nn2-c2ccccc2)c(C)c1Cl,-7,1,2,77*,1,7,i
CS(=O)(=O)c1nc(-c2ccc(Br)cc2)cc(-c2ccccc2)c1C#N,1,-2,2,60,2,9,nt
S=c1[nH]nc(CSc2nc3ccccc3s2)n1Cc1ccccc1,-1,-12,2,54,4,10,i
c1ccc(Cn2c(-c3ccccc3)nc3nc4ccccc4nc32)cc1,8,8,2,67*,5,11,+
N#CC1=C(N)SC(N)=C(C#N)C1c1ccoc1,nt,nt,nt,68*,2,34,i
O=C(O)CSc1ccc2ccccc2n1,0,-2,4,67*,-1,14,i
O=C(CNCC1CCCCC1)Nc1ccccc1N1CCCCC1,2,7,1,66*,0,5,+
Cc1ccccc1CN(C)CC(=O)Nc1ccccc1Oc1ccccc1,-1,9,0,68*,0,4,+
COC(=O)/C=c1/s/c(=C(/C#N)C(=O)N2CCOCC2)n(-c2ccccc2)c1=O,3,17,-1,18,2,21,nt
O=C(C1CCC1)N1CCC[C@H]1Cn1nc(-c2ccc(F)cc2)ccc1=O,nt,nt,nt,-12,nt,nt,nt
O=C(/C=C/c1c[nH]c2ccccc12)c1ccccc1,-4,16,-1,-16,0,8,nt
CC1CN(c2nc3ccccc3cc2-c2ccccc2)CC(C)O1 (stereo not drawn),3,11,-3,67*,1,5,+
c1ccc(-c2cncnc2)nc1,-1,10,0,nt,nt,nt,nt
Cc1cc(C)c(NC(=O)COC(=O)CSc2ccc(Br)cc2C)c(C)c1,4,1,-1,21,8,8,nt
O=C(CSc1nc2ccccc2o1)Nc1nc2ccc(Br)cc2s1,4,17,1,-9,2,5,nt
CC(OC(=O)c1oc2ccccc2c1COc1ccccc1)C(=O)NC(N)=O (stereo not drawn),1,7,0,70*,3,5,i
SMILES,NR1D1 modulator,SKN-1 inh,PG9 Ab binder,EP2 modulator,RAM inhibit,EP2 antag,EP2 cAMP induct
COc1ccc(C(=O)NCCCNc2nc3cc(C)cc(C)c3cc2C#N)cc1,0,23,-1,nt,nt,nt,nt
Cc1nnc(NC(=O)CSc2nnc3c4c5c(sc4nc(C(C)C)n23)CC(C)CC5)s1 (stereo not drawn),nt,nt,nt,-5,nt,12,nt
COc1cc(-c2nc3cnccn3c2NCc2ccco2)ccc1O,nt,nt,nt,-77,nt,nt,nt
CCOC(=O)c1[nH]c2ccc(OC)cc2c1NS(=O)(=O)c1ccc(Cl)s1,-8,-4,-2,96*,1,4,+
Cc1ccccc1-n1c(=O)[nH]c(=O)c2c(N)c(C(=O)c3ccc(Cl)cc3)sc21,12,2,-3,66*,3,3,i
Cc1ccc(C2(O)CCN(Cc3cccc(OCc4cccnc4)c3)CC2)cc1,nt,nt,nt,6,nt,6,nt
Cc1ccc(Cl)cc1NC1=NC(=S)N(C(C)C)C12CCCCC2,-3,1,-2,93*,2,7,+
COc1cccc(NC(=O)CSc2ncc(-c3ccccc3)[nH]2)c1,nt,nt,nt,3,nt,9,nt
CC1=CC2C(C(C)C)CCC(C)(O)C2CC1 (stereo not drawn),nt,nt,nt,65*,nt,6,+
CS(=O)(=O)c1ccc2nc(NC(=O)c3ccc(N4C(=O)CCC4=O)cc3)sc2c1,nt,nt,nt,1,nt,10,nt
C#CCOc1ccc(C2C3=C(CC(C)(C)CC3=O)N(C)C3=C2C(=O)CC(C)(C)C3)cc1OC,nt,nt,nt,-11,nt,9,nt
CCC(C)(C)n1nnnc1C(C(C)C)N(Cc1ccc(F)cc1)Cc1cc2ccc(C)cc2[nH]c1=O (stereo not drawn),nt,nt,nt,23,nt,14,nt
COc1ccc(-c2nnn(CC(=O)Nc3cc(Cl)cc(Cl)c3)n2)cc1OC,nt,nt,nt,-74,nt,8,nt
Cc1ccccc1C(=O)N1CCc2cc(-c3nc(NC(=O)Cc4ccc5c(c4)OCO5)sc3C)ccc21,nt,4,nt,14,5,8,nt
Cc1ccc(-c2nnc(N3CCC(C)CC3)c3ccccc23)cc1,-5,2,0,74*,0,8,i
CCOC(=O)c1c(NC(=O)c2cccs2)sc2c1CCN(C(=O)OCC)C2,-3,-2,-1,52,3,13,+
Cc1ccc(C)n1-c1cc([N+](=O)[O-])ccc1-n1ccnc1,4,-10,-2,9,nt,7,nt
O=C(CSc1nnnn1-c1cccc2ccccc12)Nc1ccc(C(=O)O)cc1,0,-6,0,nt,nt,nt,nt
Cc1cc(C)c2c(n1)sc1c(=O)n(Cc3ccccc3Cl)nnc12,-3,-1,1,67*,4,nt,i
CCN(CC)c1ccc2cc(NC(=O)CCC(=O)O)c(=O)oc2c1,1,-12,-5,26,0,10,nt
O=C(O)COc1ccc(/C=C/c2ccc3cccc([N+](=O)[O-])c3n2)cc1,5,1,-2,89*,5,6,+
CC(C)C(=O)N1CCC(c2nc(-c3ccccc3Cl)no2)CC1,nt,nt,nt,9,nt,10,nt
Cc1cc(-c2cc(N)c(=O)n(C(C)C(=O)Nc3ccc4c(c3)CCC4)n2)c(C)o1 (stereo not drawn),nt,nt,nt,-76,nt,4,nt
